# Laboratory results taken from the supplement of paper PMC10681739.
# What was measured:
# [1] = target: RUNX1 (UniProt Q01196); assay: RUNX1 binding intensity (PBM fluorescence), RUNX1 alone (arbitrary fluorescence units); higher = stronger binding; details: RUNX1 concentration 2 nM; ETS1 concentration 0 nM
# Procedure: (§1)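 Cooperative gcPBM on 36-bp genomic probes with neighbouring ETS1 and RUNX1 sites. Recombinant human RUNX1 (2 nM) was incubated alone or with ETS1 (25 nM) and detected with anti-RUNX1 antibody plus Alexa488 secondary. Values are medians over 4 replicate spots; the RUNX1+ETS1 data were normalised to the RUNX1-only data. The probes sit in constant array flanks that are not printed.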
# [2] = target: T1, ETS1 (UniProt P14921); assay: ETS1 binding intensity (PBM fluorescence) in presence of RUNX1, normalised to ETS1-only experiment (arbitrary fluorescence units); higher = stronger binding; details: ETS1 concentration 1 nM; RUNX1 concentration 25 nM
# T1 sequence: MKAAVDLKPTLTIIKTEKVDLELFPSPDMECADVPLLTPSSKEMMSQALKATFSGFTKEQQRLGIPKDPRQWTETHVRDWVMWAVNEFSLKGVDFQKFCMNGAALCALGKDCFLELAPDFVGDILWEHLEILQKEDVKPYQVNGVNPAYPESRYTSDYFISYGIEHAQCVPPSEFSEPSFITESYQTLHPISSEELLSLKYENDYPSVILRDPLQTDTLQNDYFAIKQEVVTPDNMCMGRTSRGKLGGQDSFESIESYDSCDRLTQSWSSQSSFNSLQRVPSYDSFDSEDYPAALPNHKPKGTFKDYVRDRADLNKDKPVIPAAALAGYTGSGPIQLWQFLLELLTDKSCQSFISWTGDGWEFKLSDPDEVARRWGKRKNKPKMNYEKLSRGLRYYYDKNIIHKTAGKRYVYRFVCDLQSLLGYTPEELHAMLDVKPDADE
# [3] = target: RUNX1 (UniProt Q01196); assay: RUNX1 binding intensity (PBM fluorescence) in presence of ETS1, normalised to RUNX1-only experiment (arbitrary fluorescence units); higher = stronger binding; details: RUNX1 concentration 2 nM; ETS1 concentration 25 nM
# Procedure: as §1
# [4] = target: T1, ETS1; assay: ETS1 binding intensity (PBM fluorescence), ETS1 alone (arbitrary fluorescence units); higher = stronger binding; details: ETS1 concentration 1 nM; RUNX1 concentration 0 nM
# 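Wherever RUNX1 binding intensity (PBM fluorescence) in presence of ETS1, normalised to RUNX1-only experiment is given: Full-length recombinant human ETS1 or RUNX1 bound to double-stranded 36-bp genomic probes on microarrays, detected by protein-specific primary antibody and Alexa488 secondary, spot fluorescence as median of four replicate spots.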
# 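Wherever RUNX1 binding intensity (PBM fluorescence), RUNX1 alone is given: Full-length recombinant human RUNX1 bound to double-stranded 36-bp genomic probes on a high-density microarray, scored as Alexa488 fluorescence per spot via anti-RUNX1 antibody, median of four replicate spots.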
# RUNX1, sequence (Q01196 whole entry): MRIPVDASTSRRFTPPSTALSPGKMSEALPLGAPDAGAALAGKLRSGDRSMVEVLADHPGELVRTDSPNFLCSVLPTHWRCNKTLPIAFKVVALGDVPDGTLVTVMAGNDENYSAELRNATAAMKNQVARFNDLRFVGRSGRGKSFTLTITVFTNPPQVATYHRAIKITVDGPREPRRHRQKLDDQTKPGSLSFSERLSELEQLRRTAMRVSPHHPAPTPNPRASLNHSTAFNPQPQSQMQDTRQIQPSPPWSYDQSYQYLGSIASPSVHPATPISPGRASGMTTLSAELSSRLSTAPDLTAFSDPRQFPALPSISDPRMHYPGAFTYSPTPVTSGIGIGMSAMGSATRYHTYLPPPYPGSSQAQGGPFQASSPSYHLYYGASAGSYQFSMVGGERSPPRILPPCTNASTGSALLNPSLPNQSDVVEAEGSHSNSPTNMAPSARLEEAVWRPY
sequence,measurement,setting,value
TGCCCTGACTTCCTGGTCCTGTGGTCAAGGATGGGG,RUNX1 binding intensity,[1],889
same,ETS1 binding intensity,[2],2810
same,RUNX1 binding intensity,[3],2000
TGACATCCTCTGAGGCAGCAAGCTGCGGTGAAGTCT,RUNX1 binding intensity,[1],704
same,ETS1 binding intensity,[2],561
same,RUNX1 binding intensity,[3],1300
CTCCATCTGCCCGGAAAACCGCAGCCGCCCCAACCT,RUNX1 binding intensity,[1],28600
same,ETS1 binding intensity,[2],3690
same,RUNX1 binding intensity,[3],34700
CCGCTTCCGGGACGCGAATCGCTCTGCGGCTGCGTC,RUNX1 binding intensity,[1],832
same,ETS1 binding intensity,[2],722
same,RUNX1 binding intensity,[3],2080
AGTGTCCGCCGCTTCCTGGTTGCGGGTCAGCGCCCA,RUNX1 binding intensity,[1],824
same,ETS1 binding intensity,[2],704
same,RUNX1 binding intensity,[3],2690
GGGATCTACTTCCTCTCTCGGCCGCGGCCGCAGCAC,RUNX1 binding intensity,[1],792
same,ETS1 binding intensity,[2],1150
same,RUNX1 binding intensity,[3],1730
GTTTAACAGGAAACCCTGCAGACCACAGGTTCTGTC,ETS1 binding intensity,[2],3630
same,RUNX1 binding intensity,[3],1680
GCTGTCCATTTCCGAGATGTTAATGCGGGATCTTGC,ETS1 binding intensity,[4],408
AGGTTGAAAGCACTTCCGCTGCGGCCCCCGTAGGAA,RUNX1 binding intensity,[1],833
same,ETS1 binding intensity,[2],3460
same,RUNX1 binding intensity,[3],1520
GGGGAAGAGGAAGCTGTGTCCGCGGTGCAAGGGGTT,ETS1 binding intensity,[4],533
CCCCTTCATCCGCCTCTCTCTCACCGCGCCGCTCCC,ETS1 binding intensity,[4],449
TGGCTGGGCAGGAAGGCCTGTGGCTTACGGTTCCTG,ETS1 binding intensity,[4],551
TTACGTTAAGGAGGAAACTCTGTGGTTAAACTGTAG,ETS1 binding intensity,[2],2050
same,RUNX1 binding intensity,[3],1810
CTTTGCAGGAAGCTGGGGTTCACCCACAGCCTTGTT,ETS1 binding intensity,[2],857
same,RUNX1 binding intensity,[3],878
ACCTGTAGGCGGAAGTCTGTGGCTTTATTTACACAG,RUNX1 binding intensity,[1],792
same,ETS1 binding intensity,[2],5710
same,RUNX1 binding intensity,[3],1730
GCGAAAAACGCGGAAATGCGGTGGCGGCGGCCCGCT,ETS1 binding intensity,[2],1190
same,RUNX1 binding intensity,[3],1210
GTGCTGAGCAGCTTCCCGTCTGCGGTGAAGACAGCC,RUNX1 binding intensity,[1],1150
same,ETS1 binding intensity,[2],1040
same,RUNX1 binding intensity,[3],1930
TGCCGTTTCCGGGTCACCCAGGCAGCTTGTGGCGGC,ETS1 binding intensity,[4],528
AACATTACGGAAGTTTCTCTACCCATGCGGTGTCTC,ETS1 binding intensity,[4],521
GCGCGGGCAACTTCCGGTGTGGGTGACGAGTGGTGG,ETS1 binding intensity,[2],12700
same,RUNX1 binding intensity,[3],2700
GCCCTGACCCACATCCTGCCGCAGCCTGCTTGTCCT,RUNX1 binding intensity,[1],1520
same,ETS1 binding intensity,[2],1350
same,RUNX1 binding intensity,[3],7030
CTCTTCCAGGAAGCCTTCCCTGACCACTGCTTGCTC,ETS1 binding intensity,[4],396
GGTCCGGATGTATAAAGCGCGGCCCCCTGCGGGGAG,ETS1 binding intensity,[2],1020
same,RUNX1 binding intensity,[3],997
AGAACCACTTCCTCTCAGTAAACCACAGAGACTGTA,RUNX1 binding intensity,[1],1790
same,ETS1 binding intensity,[2],1310
same,RUNX1 binding intensity,[3],5880
GACAGGATACAAGAATTCCGCGGACTGCCGCAGTCG,ETS1 binding intensity,[4],642
ACAAGGACTTCCGCCTCCCTGCGGTCCCTCCCCTAC,RUNX1 binding intensity,[1],1110
same,ETS1 binding intensity,[2],1380
same,RUNX1 binding intensity,[3],2720
GTGGGTAGGGAGGAAGCTGTGAAACCACCTCCCCTC,ETS1 binding intensity,[4],688
TGGGACGAGTGGGCGGAAACAGCCGCAGGTCTCTCT,ETS1 binding intensity,[4],1990
CTCGGCGCGACGGATATTCCCGTGACCGCCGGGTTC,ETS1 binding intensity,[4],672
AACCAAGAGGATTTCCTGCCCACACACTCAGCGTCT,ETS1 binding intensity,[4],870
GCAGAAGAGGAAATGGTTTGCCTGTGCGGTGGGGGA,RUNX1 binding intensity,[1],821
same,ETS1 binding intensity,[2],3280
same,RUNX1 binding intensity,[3],999
GCACTCGGATGTTGGCCGTAGTTGTGGTTATAGTTG,ETS1 binding intensity,[2],1090
same,RUNX1 binding intensity,[3],1110
CAAGGTTCCTCCGCTTCCTGCCCGCAGGCCGAACCT,RUNX1 binding intensity,[1],840
same,ETS1 binding intensity,[2],1600
same,RUNX1 binding intensity,[3],1830
CGAACGCCGGACGTTCTGGGCACGTGACCGCCACCC,ETS1 binding intensity,[2],1100
same,RUNX1 binding intensity,[3],938
CCTGTTCCGGGCTCCGTACACCCAGGCCCGCAGCTG,ETS1 binding intensity,[4],550
GAGTGGGGGTGGGGAGGAAGCCACAGGGCCGGGCTG,ETS1 binding intensity,[4],624
TGTCGTACATTTCCGCCTTGTGGGCACAATCTGATT,RUNX1 binding intensity,[1],971
same,ETS1 binding intensity,[2],1280
same,RUNX1 binding intensity,[3],1950
CAGAGGAGGAAGAGGAAGCCACAGCGATAGGGTCAC,ETS1 binding intensity,[4],522
ATTGTAAATTTCCTTTAAACGTCCCCACCGCGCTCC,ETS1 binding intensity,[4],463
GCTGCGCAGAGGAAACCAGGCTTGTTGGTTTTCATG,ETS1 binding intensity,[4],432
GGGCAGCATCCTGTGCCTGCTTCTCTTACCCACATC,ETS1 binding intensity,[4],494
CTAAACCGGAAGCCGCCCCTCTGACCGCTCTAAAAC,ETS1 binding intensity,[2],5990
same,RUNX1 binding intensity,[3],2010
ACCGGAAGGGCGGGGGCGTGGCGAGGTACCGCAGAC,ETS1 binding intensity,[4],1170
CCCTGCCATTTCCTGCCCAATACCGCGTATGCAACT,RUNX1 binding intensity,[1],1780
same,ETS1 binding intensity,[2],1700
same,RUNX1 binding intensity,[3],4240
GGCCTCGGCCACATCCGGGTTCCACCGCAGATTCGG,ETS1 binding intensity,[4],1850
AAACCAGAGAGGAAGTGGCACCACATGGCCAGACTG,ETS1 binding intensity,[4],2030
same,RUNX1 binding intensity,[1],755
CACGGAGCCACTTCCGGCGGCTGTGGGCGCAAAACC,ETS1 binding intensity,[4],3620
same,RUNX1 binding intensity,[1],752
same,ETS1 binding intensity,[2],4210
